The list is not random: actives were taken first. Their share in the collection is about 1.4%.
Mtb MbtI inh = blocks the Mycobacterium tuberculosis siderophore enzyme MbtI | P9WFX0 | purified MbtI enzyme, fluorescence intensity read-out | inhibition, % (no concentration beside the values) | 100,000 compounds, 0.89% hits | AID 493033; in the data active means inhibition mostly above about 56%, no sharp cut-off; inactive means mostly below about 77%
AID504770 = growth inhibitors of E. coli YBA685 in a screen for V. cholerae RctB (chromosome II replication) inhibitors | E. coli YBA685 rctB-dependent plasmid, OD600 growth, 3 h; active compounds read low | z-score (concentration not given with the values) | 130,000 compounds, 0.27% hits; in the data active means z-score below about -2, passing the limit was not always enough
PV pol inh = inhibitors of poliovirus RNA polymerase binding and polymerization | P03300 | poliovirus polymerase elongation, fluorescence polarization; active compounds read low | % elongation, % (compound at 16.7 µg/mL) | 150,000 compounds, 0.66% hits | AID 588519; in the data active means % elongation below about 90%
MenB inh = blocks the Mycobacterium tuberculosis MenB enzyme. MenB enzyme assay, absorbance read-out. 100,000 compounds, 0.43% hits. inhibition, % (test concentration not listed); in the data active means inhibition above about 21%, passing the limit was not always enough
Target sequence (P9WNP5 whole entry, looked up): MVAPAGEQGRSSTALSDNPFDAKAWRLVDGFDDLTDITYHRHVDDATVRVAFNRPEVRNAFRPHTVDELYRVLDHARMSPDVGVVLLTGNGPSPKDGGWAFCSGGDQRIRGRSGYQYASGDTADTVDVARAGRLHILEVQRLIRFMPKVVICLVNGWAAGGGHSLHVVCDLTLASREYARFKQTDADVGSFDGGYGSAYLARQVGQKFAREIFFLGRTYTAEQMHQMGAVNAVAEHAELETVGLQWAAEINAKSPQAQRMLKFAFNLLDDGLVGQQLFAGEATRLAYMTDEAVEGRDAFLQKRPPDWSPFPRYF
* = called active by the depositor; . = not tested or not shown; ! = a repeat was not active.

SMILES	Mtb MbtI inh	AID504770	PV pol inh	MenB inh
COc1cccc(NC(=O)CCNc2ccccc2C)c1	-2	-0.3	102	0
NC1CCc2cc(O)c(O)cc2C1 (stereo not drawn)	93*	.	98	.
N#CC1=C(N)OC2=C(C(=O)CCC2)C1c1c(F)cccc1Cl (stereo not drawn)	-14	-0.3	100	-1
C=CCn1c(=S)[nH]c2ccccc2c1=O	19	0.95	104	31*!
O=S(=O)(Nc1ncccn1)c1ccccc1	-8	-0.6	101	0
O=C1CCCC2=C1C1(O)C(=O)c3ccccc3C1(O)O2 (stereo not drawn)	14	1.4	78*	-31
O=C(CCc1cccs1)NC1=NCCS1	-5	-0.7	103	-13
S=C(c1cccs1)N1CCOCC1	70*	0.45	100	-7
Cn1ncc(Br)c1N1C(=O)C=CC1=O	.	-3*	.	.
O=C1C2CN3CN(C2)CC1(c1ccccc1)C3	4	0.25	99	34*
O=C(c1ccc2c(c1)N(Cc1ccc(Cl)cc1)C(=O)c1ccccc1S2=O)N1CCOCC1 (stereo not drawn)	.	.	73*	.
CCCCC(CC)CN=C(N)NC(N)=NCCCCCCN=C(N)NC(N)=NCC(CC)CCCC (stereo not drawn)	55*!	-5.1*	98	-4
COc1cccc(N2C(=O)CC(n3nc(Nc4cccc(C)c4)sc3=S)C2=O)c1 (stereo not drawn)	99*	1.2	101	0
COc1ccc(-c2nnc3sc(CN4CCc5ccccc54)cn23)cc1	1	-0.25	99	-19
Cc1cc(C)n(-c2ccc(N)cc2)n1	.	-0.7	.	.
CC(C)c1ccc(C=C2C(=O)NC(=O)NC2=O)cc1	6	-2.3	77*	-7
CC(NC(=O)Cn1[nH]c(=O)c2ccccc2c1=O)c1ccc(-n2ccnc2)cc1 (stereo not drawn)	-4	-0.3	97	-9
O=C(O)CN1C(=O)Cc2ccccc2C1=O	-4	0.25	24*	-37
O=C(O)c1ccc2nc(-c3cc4cccc(O)c4oc3=O)[nH]c2c1	.	.	79*	.
CCOC(=O)Cn1c(=O)oc2cc(S(=O)(=O)N3CCCC3)ccc21	0	0.25	102	-8
COCCCn1c(=O)c2ccccc2n(CC(N)=O)c1=O	58	-0.5	101	28*
Cc1cc2ncn(S(=O)(=O)c3ccc(S(=O)(=O)N(C)C)cc3)c2cc1C	-5	-0.65	102	-41
CN1CCC(N(Cc2ccco2)C(=O)c2cc3sccc3n2Cc2ccccc2)CC1	8	-0.7	102	-22
O=C1C2C3C=CC(O3)C2C(=O)N1c1ccccc1C(F)(F)F (stereo not drawn)	.	-0.75	.	.
O=c1oc2c(O)c(O)cc3c(=O)oc4c(O)c(O)cc1c4c23	26	0.1	83*	-5
SMILES	Mtb MbtI inh	AID504770	PV pol inh	MenB inh
CCc1cccc2c1=NC(=O)C=2c1c(C)[nH]n(-c2ccccc2)c1=O	85*	-0.6	97	-4
Fc1cccc(F)c1C=Nc1ccc2c(c1)OCCO2	-21	-2.5	101	-21
CCCCCOc1ccc(C(=O)/C=C/C(=O)O)cc1	63*	1.2	96	18
COc1ccc(F)cc1S(=O)(=O)Nc1cccc(-c2ccc(N3CCCCCC3)nn2)c1	.	.	110	.
COc1ccc(-c2cc(-c3nc(-c4cccnc4)no3)[nH]n2)cc1	-11	0.9	100	9
CCOC(=O)c1cc(-c2ccccc2)nc2nc(N3CCCC3)sc12	-11	-1.1	101	-21
CCOc1ccc(/C=C/C(=O)Nc2sc3c(c2C(=O)OC)C(C(=O)OC)CC3)cc1 (stereo not drawn)	.	.	79*	.
Cc1ccc(-c2nnc(SCCC(=O)N3CCOCC3)o2)cc1	10	-0.2	99	28*
CCCC(C(=O)NC1CCCC1)N(C(=O)Cn1nnc(-c2ccc(C)o2)n1)c1ccccc1 (stereo not drawn)	-26	-0.55	105	-37
O=C1N=C(N2CCOCC2)SC1=C1CCCCC1	-4	-0.85	101	-20
CSc1ncc(F)c(N(C)C)n1	.	0.3	102	-7
N#C/C(=C(/O)Cn1cc(S(=O)(=O)N2CCCC2)ccc1=O)c1nc2ccccc2[nH]1	1	-0.15	114	-28
CCCc1ccc(OCC(=O)Nc2sc3c(c2C(=O)OC)CCCCC3)cc1	.	.	85*	.
CCn1c(=O)c2cc(C(=O)N(CCN(C)C)Cc3ccccc3)sc2c2ccccc21	.	.	87*	.
CCOC(=O)CC1Sc2ccccc2N=C1SCC(=O)Nc1ccc(Cl)cc1Cl (stereo not drawn)	96*	1.9	110	-54
c1ccc2c(c1)COC1(CCCCC1)N2	1	1.1	102	38*
CCCOc1ccccc1NC(=O)/C=C/C(N)=O	100*	-0.25	100	.
Cc1cc(C)n(N)c(=O)c1C#N	-17	-0.25	100	-29
N#Cc1c(SCCCOc2ccccc2)sc2c(=O)[nH]c(=O)[nH]c12	.	-0.85	103	21*
Nc1nc2c(s1)CCc1c-2cnn1-c1ccccc1	.	-0.65	42*	3
O=c1[nH][nH]c(=S)n1Cc1ccccc1	35	-1.2	103	-10
CN1CCc2nc3sc(C(=O)Nc4ccccc4C(F)(F)F)c(N)c3cc2C1	.	.	31*	.
Cc1ccc(NC(=O)Cn2nc(C(N)=O)c3ccccc3c2=O)cc1	9	1.4	102	-24
COc1ccc2c(c1)Cc1sc(NC(=O)c3ccc(OC)c(Br)c3)nc1-2	-7	0.25	87*	-3
O=c1cc(CSc2ccc(Cl)cc2)[nH]c(=S)[nH]1	58*	-0.75	99	-79
SMILES	Mtb MbtI inh	AID504770	PV pol inh	MenB inh
Cc1nc2sc(C(c3ccco3)N3CCN(C(=O)c4ccco4)CC3)c(O)n2n1 (stereo not drawn)	.	0.95	.	.
C/C(O)=C(\C#N)P(C)(=O)OC(C)C (stereo not drawn)	1	1.5	98	41*
Cc1csc(CC(N)=S)n1	98*	-1.6	102	-56
Cn1c(CSc2cc(C(F)(F)F)nc3ccccc23)n[nH]c1=S	65*	-0.9	100	4
CC(CNS(=O)(=O)c1ccccc1)(c1ccccc1)N1CCCCC1 (stereo not drawn)	-9	-4.1*	100	.
O=C1C=CC(=O)C(CCC2=CC(=O)C=CC2=O)=C1	98*	0.6	101	14
NS(=O)(=O)c1ccc(CCn2c(=S)[nH]c3ccccc3c2=O)cc1	7	-0.35	100	3
Cc1ccc(-n2c(N)c(C(N)=O)sc2=S)cc1C	94*	-1	98	-12
N#CC1=C(N)SC(N)=C(C#N)C1c1ccc(O)cc1	83*	-2.1	92	-174
O=C(NCc1ccccc1)C1CCC1	.	-0.45	102	-3
COc1ccc2c(c1)Cc1sc(NC(=O)c3ccccc3C)nc1-2	.	.	83*	.
CN1CCN(C(c2ccccn2)c2c(-c3ccccc3)n(O)c3ccccc23)CC1 (stereo not drawn)	22	-0.15	88*	-9
O=C1Nc2ccccc2/C1=C\c1cccs1	.	-1.1	.	.
N/C(=N/O)c1ccccc1N	26	-1.5	102	42*
O=C(CSc1nnnn1Cc1ccccc1)c1ccccc1	-2	-0.05	101	-28
CCO/C=C1/C(=O)N(C)C(=O)c2ccccc21	23	-0.55	17	10
Cc1ccc(S(=O)(=O)N=C2C=CC(=NS(=O)(=O)N(C)C)C=C2)cc1	97	-1.4	104	-19
O=C(NC1CCN(Cc2ccccc2)CC1)c1ccc(Cn2c(=O)c3ccccc3n(Cc3ccc(F)cc3)c2=O)cc1	.	.	104	.
NC(=S)NNc1ccc(S(N)(=O)=O)cc1	51*	-0.5	101	3
CC1(C)CC(=O)C(C2(O)C(=O)c3ccccc3C2=O)C(=O)C1	-12	-0.9	.	.

Screening data deposited in PubChem BioAssay by ICCB-Longwood Screening Facility, Harvard Medical School.
